Test results reported in PubChem BioAssay (NCI).
Compounds without any hit were thinned out: in the full panel of roughly 83,000, 20% have a hit.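 Growth was measured after 48 h exposure to one concentration of compound in 96-well plates. Values under 10 count as active.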 Activity calls are given as the source filed them.

Tested on: HL-60(TB) leukemia
Assay: NCI-60 one-dose screen, 48 h (100 = growth as untreated, 0 = no growth, -100 = all killed)
Conditions: 10 µM unless noted

Row | Structure (SMILES) | growth
1 | C#CCOc1ccc(C2=NN(C)C3N=C(Cl)c4ncn(C)c4N23)cc1OCC#C (stereo not given) | 98.6% (inactive)
2 | Cc1ccc2oc(=O)cc(/C(=C3/C=CC=N3)c3ccc[nH]3)c2c1 | -13.6% (active)
3 | O=c1oc2ccc3ccccc3c2cc1-c1ccnc2[nH]c(=S)[nH]c(=O)c12 | 87.3% (inactive)
4 | CCCCCCCCCCC1CO1 (stereo not given) | 104% (inactive)
5 | CN1CCN(c2ccc(Nc3ncc(Cl)c(NC[C@@H]4CCCO4)n3)cc2)CC1 | -6.65% (active)
6 | COc1cc2c(Oc3ccc(NC(=O)C4(C(=O)Nc5ccc(F)cc5)CC4)cc3F)ccnc2cc1OCCCN1CCOCC1 | -21.4% (active)
7 | O=C(CSc1nnc(-c2cc(-c3ccc(Cl)cc3)nc3ccccc23)n1-c1ccccc1)Nc1ccc(Cl)cc1 | 85.8% (inactive)
8 | COc1cc2c(cc1OC)-c1ccc3cc4c(cc3c1N(CCCn1ccnc1)C2)OCO4 | 3.45% (active)
9 | N#Cc1c(-c2ccc(F)cc2)nc(N/N=C/c2cccc(O)c2)nc1N1CCOCC1 | 47.2% (inactive)
10 | N#Cc1ccc(NC(=O)Nc2nc3ccc(OC(F)(F)F)cc3s2)cc1 | -47% (active)
11 | Cc1ccc(C2(C)NC(=O)N(CC(=O)Nc3cccc(C)c3)C2=O)cc1 (stereo not given) | 103% (inactive)
12 | C=C(c1ccc(C(=O)NCCCn2ccnc2)cc1)c1cc2c(cc1C)C(C)(C)CCC2(C)C | -47.5% (active)
13 | Cc1[nH]c(C2CC(c3ccc(C(F)(F)F)c(F)c3)=NN2c2ccccc2)c(C)c1C(=O)NCC(F)(F)F (stereo not given) | 87.6% (inactive)
14 | O=C(CCC(=O)N(CCO)CCO)N(CCO)CCO | 89% (inactive)
15 | N#Cc1ccc([N+](=O)[O-])o1 | 108% (inactive)
16 | CC(C)(C)[Si](C)(C)OC1[C@@H](CNC(=O)NC(=O)CCl)O[C@@H](n2cnc3c(N)ncnc32)[C@H]1O[Si](C)(C)C(C)(C)C (stereo not given in full) | -64.2% (active)
17 | COc1ccc(C(=O)NC(=O)Nc2ccc3c(c2)NC(=O)/C3=C\c2[nH]c(C)c(CCC(=O)O)c2C)c(F)c1 | 43.2% (inactive)
18 | C1=CN2CC(c3ccccc3)=NNC2c2ccccc21 (stereo not given) | 81.6% (inactive)
19 | FC(F)c1nc2ccccc2n1-c1nc(N2CCOCC2)nc(N2CCOCC2)n1 | 15.1% (inactive)
20 | O=C1NC(=O)/C(=C/c2ccc(Cl)cc2Cl)N1 | 97% (inactive)

Row | Structure (SMILES) | growth
21 | c1ccc(C2CC(c3cccc(Nc4ccncc4)c3)=NN2c2ccccc2)cc1 (stereo not given) | -8.94% (active)
22 | COc1cc(C2C(C#N)=C(N)Oc3cc4c(cc32)OCO4)cc2c1OCO2 (stereo not given) | -43% (active)
23 | N#CC1C(=N)Cc2ccccc2-c2ccccc21 (stereo not given) | 28.2% (inactive)
24 | COc1cc2c(c(OC)c1OC)-c1ccc(NNC(N)=S)c(=O)cc1[C@@H](NC(C)=O)CC2 | -13.9% (active)
25 | O=NC1CC=CCC1c1ccccc1 (stereo not given) | 92.6% (inactive)
26 | CC1=C(NCCN2CCCC2)C(=O)c2c(OCc3ccc(F)c(Cl)c3)cccc2C1=O | 98.1% (inactive)
27 | O=C(NCCNc1nccc(-c2c(-c3cccc(O)c3)nc3sccn23)n1)Nc1cccc(C(F)(F)F)c1 | 36.4% (inactive)
28 | Cc1nc2c(c(=O)[nH]1)OCN(Cc1ccccc1)C2 | 96.5% (inactive)
29 | O=C1C=Cc2ccccc2/C1=C/c1[nH]c(=O)[nH]c1O | 43.3% (inactive)
30 | CCN1CCN(c2nc(NNC(=O)c3ccccc3)nc(N3CCN(C(c4ccccc4)c4ccccc4)CC3)n2)CC1 | 23.3% (inactive)
31 | Cc1cccc(N2C(=O)/C(=C/C(Cl)=C/c3ccc([N+](=O)[O-])cc3)SC2=S)c1C | -13.3% (active)
32 | CCN(CC)CCN1CNC(=S)NC1 | 78.8% (inactive)
33 | COc1ccc(/C=N/NC(=O)Cn2c(-c3ccc(S(C)(=O)=O)cc3)nc3cc(Cl)ccc32)cc1 | -51.6% (active)
34 | COc1ccc(C(O)c2cc3c(N)c(C(=O)Nc4cccc(Cl)c4)sc3nc2C)cc1 (stereo not given) | 0.332% (active)
35 | CCCCCCn1c(=N)n(CC(O)COc2cccc(C)c2)c2ccccc21 (stereo not given) | -48% (active)
36 | Cc1ccccc1N1CCN(C(=S)c2ccccc2)CC1 | 108% (inactive)
37 | CCOC(C)=N | 78.7% (inactive)
38 | COc1ccc(-c2c(N)n[nH]c2-c2ccccc2O)cc1OC | 110% (inactive)
39 | COc1cc(/C=C2\CN(S(=O)(=O)c3ccccc3)C/C(=C\c3cc(CN4CCCC4)c(O)c(OC)c3)C2=O)cc(CN2CCCC2)c1O | -14.8% (active)
40 | COc1ccc(OC)c(Nc2nnc(-c3ccc(Cl)cc3)o2)c1 | 94.8% (inactive)
